Results filed as inconclusive are left out. The source made the active and inactive calls. The call rests on the fitted dose curve; in most records, active means well fitted cell-killing curve with a large enough effect; inconclusive means small, poorly fitted or top-dose-only effect, or effect the other way; inactive means flat fitted curve, though single readings scatter.
Key:
Assay in all cases: Primary qHTS to identify gynecologic anti-cancer compounds using libraries of approved drugs and bioactive compounds (AID 1345084); further: nearly all actives have a fitted effect of over 55% in size
C33A = settings: Gynecologic cancer cell panel viability, ATPlite luminescence, 48 h; series mostly up to 57.5 µM
Summary of the method: (§1)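 In this quantitative HTS, cell killing is estimated from loss of ATP-dependent luciferase light. Cells see five compound concentrations over a 48 h exposure.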

CAOV3 = settings: Gynecologic cancer cell panel viability, ATPlite luminescence, 48 h; series mostly up to 57.5 µM
Summary of the method: as §1

CASKI = settings: Gynecologic cancer cell panel viability, ATPlite luminescence, 48 h; series mostly up to 57.5 µM
Summary of the method: as §1

Es-2 = settings: Gynecologic cancer cell panel viability, ATPlite luminescence, 48 h; series mostly up to 57.5 µM
Summary of the method: as §1

HeLa = settings: Gynecologic cancer cell panel viability, ATPlite luminescence, 48 h; series mostly up to 57.5 µM
Summary of the method: as §1

Hek293T = settings: Gynecologic cancer cell panel viability, ATPlite luminescence, 48 h, control line for the selectivity index; series mostly up to 57.5 µM
Summary of the method: as §1

JEG-3 = settings: Gynecologic cancer cell panel viability, ATPlite luminescence, 48 h; series mostly up to 57.5 µM
Summary of the method: as §1

OV90 = settings: Gynecologic cancer cell panel viability, ATPlite luminescence, 48 h; series mostly up to 57.5 µM
Summary of the method: as §1

PA-1 = settings: Gynecologic cancer cell panel viability, ATPlite luminescence, 48 h; series mostly up to 57.5 µM
Summary of the method: as §1

SKOV3 = settings: Gynecologic cancer cell panel viability, ATPlite luminescence, 48 h; series mostly up to 57.5 µM
Summary of the method: as §1

Measured: Potency

CCCOC(=O)c1ccccc1
inactive: all assays above

CN(N=O)C(=O)N[C@@H]1[C@@H](O)[C@H](O)[C@@H](CO)O[C@@H]1O
not listed: SKOV3
inactive: all other assays above

O=S(=O)(O)c1cc(I)c(O)c2ncccc12
inactive: all assays above

Cc1ccc(C(C)C)cc2c(C)ccc1-2
not listed: SKOV3
inactive: all other assays above

CCN(CC)CCSC(=O)C(c1ccccc1)c1ccccc1
inactive: all assays above

O=c1cc[nH]c(=S)[nH]1
inactive: all assays above

Cn1c(=O)c2c(ncn2CC2OCCO2)n(C)c1=O
inactive: all assays above

C=Cc1c(C)c2cc3[nH]c(cc4nc(cc5nc(cc1[nH]2)C(C)=C5CCC(=O)O)C(CCC(=O)O)=C4C)c(C)c3C=C
not listed: SKOV3
inactive: all other assays above

CCN(CC)CCNC(C(=O)OCCC(C)C)c1ccccc1 (stereo not given)
inactive: all assays above

OCC(CO)N[C@H]1C[C@](O)(CO)[C@@H](O)[C@H](O)[C@H]1O
inactive: all assays above

CN1[C@@H]2CC[C@H]1CC(OC(=O)C(O)c1ccccc1)C2 (stereo not given in full)
inactive: all assays above

O=S(=O)(O)NC1CCCCC1
inactive: all assays above

COc1cc2[nH]c(=O)[nH]c(=O)c2cc1OC
inactive: all assays above

CCN(CC)CCNC(=O)c1cc(Cl)c(N)cc1OC
inactive: all assays above

CCCCCCCCCCCCCCCCCCOCC(O)CO (stereo not given)
inactive: all assays above

CC1(C)OC(=O)NC1=O
inactive: all assays above

O=Cc1ccccc1C=O
inactive: all assays above

O=c1[nH]cnc2c1ncn2[C@@H]1O[C@H](CO)[C@@H](O)[C@H]1O
inactive: all assays above

Nc1ccc(S(=O)(=O)Nc2nccs2)cc1
not listed: SKOV3
inactive: all other assays above

C[C@H]1O[C@H](O[C@H]2[C@H](O)[C@@H](O)[C@@H](O[C@H]3[C@H](O)[C@@H](O)[C@H](O)O[C@@H]3CO)O[C@@H]2CO)[C@H](O)[C@@H](O)[C@@H]1N[C@H]1C=C(CO)[C@@H](O)[C@H](O)[C@H]1O
not listed: SKOV3
inactive: all other assays above

N[C@H]1C(O)O[C@H](CO)[C@@H](O)[C@@H]1O (stereo not given in full)
inactive: all assays above

CC(C)C(=O)c1c(C(C)C)nn2ccccc12
inactive: all assays above
